High-throughput results (PubChem BioAssay)
IDE inh: human IDE inhibitors in live cells, primary screen, fluorescence polarization, HEK cells, FAbetaB substrate; inhibition, % at 5.59 µM; FAbetaB cleavage; AID 434962, 2010; 320,000 compounds, 0.41% hits;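 active means percent inhibition above the average of all tested compounds plus 3 SD, set per screening campaign, cut at about 16% in these data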;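 further: IDE supplied by intact live HEK cells; FP after avidin binding of uncleaved biotin substrate so inhibition keeps polarization high; 0% = DMSO wells and 100% = 60 µM reference IDE inhibitor Ii1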
TMEM16A act: TMEM16A chloride channel activators or potentiators, primary screen, cell-based, HTS; Anoctamin-1 (Mus musculus), Q8BHY3; HEK293 TMEM16A/YFP-H148Q/I152L, iodide quench fluorescence; active compounds read low; B-score at 10 µM; 340,000 compounds, 0.3% hits;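 active means fluorescence-ratio B-score plate-corrected deviation score at least 3 library SD below zero, with starting fluorescence score within 5 deviations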;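 further: channel opened by trigger with iodide after compound preincubation; score built on the fluorescence ratio of max minus min over baseline; more negative score means more quench and so TMEM16A activation or potentiation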
IDE act: human IDE activators in live cells, primary screen, fluorescence polarization, HEK cells, FAbeta-B substrate | activation, % at 5.96 µM | Insulin-degrading enzyme (Homo sapiens), P14735 | 340,000 compounds, 0.073% hits | FAbeta-B cleavage; 0% vehicle, 100% cell-free pure enzyme wells;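 active means activation above the mean of all tested compounds plus 3 SD, set per screening campaign, cut at about 17% in these data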
CHT block: inhibitors of human choline transporter CHT | High affinity choline transporter 1 (Homo sapiens), Q9GZV3 | CHT-expressing cells, membrane potential dye, choline response; active compounds read low | B-score at 10 µM | 310,000 compounds, 0.86% hits | AID 488975, 2010;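 active means B-score over 3 SD under the library average, and starting fluorescence ratio not unusually high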;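 further: choline stimulus applied at its EC90 after an EC20 pre-addition; B-score computed on integrated fluorescence ratio after choline addition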
Target sequence (Q9GZV3 whole entry, looked up): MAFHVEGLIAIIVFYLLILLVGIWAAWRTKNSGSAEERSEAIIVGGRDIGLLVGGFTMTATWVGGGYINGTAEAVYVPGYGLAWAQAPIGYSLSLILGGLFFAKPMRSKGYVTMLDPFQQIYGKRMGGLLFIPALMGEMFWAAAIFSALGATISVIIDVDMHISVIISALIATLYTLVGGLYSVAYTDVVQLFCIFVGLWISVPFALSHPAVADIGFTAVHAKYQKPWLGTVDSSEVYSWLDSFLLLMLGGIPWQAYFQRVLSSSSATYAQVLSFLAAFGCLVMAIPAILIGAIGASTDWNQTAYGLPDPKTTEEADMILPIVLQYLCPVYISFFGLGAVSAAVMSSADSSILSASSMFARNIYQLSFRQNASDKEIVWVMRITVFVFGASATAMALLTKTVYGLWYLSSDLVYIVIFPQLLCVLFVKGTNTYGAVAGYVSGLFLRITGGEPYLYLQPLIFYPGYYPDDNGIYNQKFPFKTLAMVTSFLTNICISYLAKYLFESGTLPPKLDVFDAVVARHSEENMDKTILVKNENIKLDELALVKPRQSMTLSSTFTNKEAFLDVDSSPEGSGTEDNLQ
CHT allo act: CHT positive allosteric modulators, primary screen, cell-based, membrane potential dye, choline EC20. High affinity choline transporter 1 (Homo sapiens), Q9GZV3. CHT-expressing cells; active compounds read high; LV-AA mutant CHT in HEK293 cells. B-score at 10 µM. 310,000 compounds, 0.49% hits. AID 488977, 2010;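 active means initial fluorescence not abnormally high and integrated response B-score, plate-corrected, over 3 SD above library mean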
ANO1 block: TMEM16A chloride channel inhibitors, primary screen, cell-based, HTS; normalized B-score (activity score, 25-100; higher = stronger inhibition) at 10 µM; 310,000 compounds, 1.2% hits; Anoctamin-1 (Mus musculus), Q8BHY3; HEK293 TMEM16A/YFP iodide influx fluorescence, ionomycin;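 active means ratio plate-corrected score three or more library SD toward inhibition, starting fluorescence score within five deviations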;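 further: score derived from kinetic fluorescence span divided by baseline fluorescence per well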
Numbers without * were called inactive; i = inactive; . = no result shown. Shown are actives, neighbours in structure and some others; about 2.7% of the full set was active somewhere.

SMILES | IDE inh | TMEM16A act | IDE act | CHT block | CHT allo act | ANO1 block
CC1CCc2c(sc3nc(C4CC4)nc(N4CCN(C(=O)c5ccco5)CC4)c23)C1 (configuration not stated) | -4 | i | 4 | i | i | 100*
CN(C)C1=NC[C@H](Cc2ccccc2)N1CC1CCC(C(C)(C)C)CC1 (some centres not stated) | 2 | i | 0 | i | 15* | i
NS(=O)(=O)c1ccc(NC(=S)NCCc2ccccc2)cc1 | 3 | i | 2 | i | i | i
COC(=O)C(NC(=O)CCc1nnc2ccc(N3CCCCC3)nn12)C(C)C (configuration not stated) | 1 | i | 0 | i | i | i
CC1(C)CC2CC(C)(CN2S(=O)(=O)c2ccc(C(=O)Nc3cc(S(=O)(=O)N4CCOCC4)ccc3Cl)cc2)C1 (configuration not stated) | -8 | -12* | 0 | i | i | i
C[C@@H]1C(NC(=O)c2ccccc2)CC2CC1C2(C)C (some centres not stated) | -2 | i | -2 | -5* | i | i
CCCCNC(=O)Nc1nnc(SCC(=O)OCC)s1 | 9 | i | 2 | i | i | i
CC(C)(C)n1nnnc1C(c1cccnc1)N1CCN(C2CCCCC2)CC1 (configuration not stated) | -2 | . | 2 | i | i | i
O=c1cc(-c2c(F)c(F)c(F)c(F)c2F)oc2c(F)c(F)c(F)c(F)c12 | 3 | . | . | i | i | 25*
CCC(=O)Nc1cc(SCCO)cc([N+](=O)[O-])c1 | 2 | i | -1 | i | i | 100*
CCN1C(=O)[C@H]2[C@H]3CN=C(SCc4ccc(C(=O)OC)cc4)N3[C@@](C)(C(=O)OC)[C@H]2C1=O | . | . | 1 | . | . | .
CCc1noc(C)c1C(=O)NNC(=O)COc1ccc(C)cc1 | 2 | i | -3 | i | i | i
NS(=O)(=O)c1ccc(NS(=O)(=O)c2ccc(NC(=O)c3ccc(-c4ccccc4)cc3)cc2)cc1 | 36* | i | -23 | i | i | i
COC(=O)c1ccc(N2CCN(C)CC2)c(NC(=O)c2ccc(Br)o2)c1 | 2 | i | 2 | -5.3* | i | i
O=C(CSCCc1ccccn1)Nc1cccnc1Cl | 3 | i | -7 | i | i | 25*
N#CCSc1ccccc1NC(=O)COC(=O)Cc1c[nH]c2ccccc12 | 1 | i | 0 | . | . | .
Cc1cc(C(F)(F)F)n2nc(-c3cccs3)cc2n1 | 1 | i | 1 | i | i | i
Cc1ccccc1C(=O)NC1CCN(Cc2ccccc2)CC1 | 6 | i | -2 | i | i | i
CC(Sc1nnc2c(n1)[nH]c1ccccc12)C(=O)N(C)C1CCCCC1 (configuration not stated) | -19 | i | 3 | i | i | 100*
COc1cc(SC)ccc1C(=O)NCC1CCCCC1 | 3 | i | 1 | i | i | i
N#CC(c1ccc(F)cc1)c1ccc(C(=O)c2ccccc2)cc1 (configuration not stated) | -1 | i | 5 | i | i | 100*
COc1ccc(-c2noc(CCC(=O)N3CCN(c4cccc(C(F)(F)F)c4)CC3)n2)cc1 | -1 | i | -1 | i | i | 100*
